Screens from PubChem.
The sample as a whole holds a higher share of hits than the screen did.
mHTT CaM bind = mHTT-calmodulin interaction abrogation | P42858 | AlphaScreen His-mHTT/GST-CaM binding, luminescence | inhibition, % at 15 µM | 190,000 tested, 3.6% active | AID 1671202;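 also: 0% = both proteins with DMSO and 100% = one protein alone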
Pf apPOL block = Pf-apPOL DNA polymerase inhibition. Recombinant Pf-apPOL, molecular beacon fluorescence, 1.5 h. inhibition, % at 10 µM. 210,000 tested, 0.25% active. AID 1794808
* hit, by the source's call; i = inactive; x = no result given; + = active, no number. Rule as the data show it: active = inhibition above about 50%; inactive = the rest.

SMILES	mHTT CaM bind	Pf apPOL block
COc1ccc(C2CC(=O)Nc3n[nH]c(-c4ccccc4)c32)c(OC)c1 (stereo unspecified)	80.4*	1.0
Cc1c(C(=O)N2CCN(c3ccc(-c4cccs4)nn3)CC2)cnn1-c1ccccc1	0.7	-4.1
COC(=O)c1cccc(C(=O)N2CCN(c3cc(C)ccc3C)CC2)n1	1.1	-0.3
CCN1CCN(Cc2c(O)ccc3c2OC(=Cc2ccc(OC)cc2)C3=O)CC1	12.3	-12.9
CCc1c(C2CCN(C(=O)c3ccnn3C)CC2)noc1N	-2.5	-4.1
CC(C)(C)n1nc2c(c1NC(=O)c1ccco1)CSC2	71.3*	39.1
COc1ccc(OC)c(/C=C2/N=C(c3cccc([N+](=O)[O-])c3C)OC2=O)c1	2.0	-1.5
COc1ccc(-c2cc(-c3ccccc3)nc(=O)[nH]2)cc1	3.0	-6.2
N#C/C(=C\c1ccc(-c2ccc(Cl)c(Cl)c2)o1)c1[nH]nc(N)c1C#N	95.0*	-7.2
Cc1ccccc1CNc1ccc2c(c1)OCO2	90.9*	5.6
CC(C)Oc1ccc(CN2CCc3nc(Nc4ccc5c(c4)OCCO5)ncc3C2)cc1	71.8*	-3.5
Oc1ccccc1-c1cc(-c2ccc(Br)cc2)n[nH]1	35.3	-3.4
S=c1[nH]nc(-c2ccncc2)n1N=Cc1cccnc1	x	-7.2
CCNC(=O)c1nc(-c2ccc(C)cc2)n2c1CCCCC2	6.9	-16.3
CC1CCCC(Nc2ccc(N3C(=O)C4C5C=CC(C5)C4C3=O)cc2[N+](=O)[O-])C1C (stereo unspecified)	55.0*	-19.1
O=C(CN1C(=O)C2CCCN2C(=O)c2ccc(F)cc21)NCc1cc(F)cc(F)c1 (stereo unspecified)	-1.8	-5.9
O=S(=O)(NCC1(c2cccs2)CCOCC1)c1cc(F)ccc1F	-10.4	2.3
O=C(c1n[nH]c2ccccc12)N1CCN(c2ccccc2F)CC1	6.3	-0.4
O=C(O)CN1C(=O)/C(=C\c2ccco2)SC1=S	3.4	x
Cc1ccc(S(=O)(=O)Nc2ccc3oc4ccccc4c3c2)cc1[N+](=O)[O-]	97.0*	-2.4
CCN(CC)S(=O)(=O)N1CCC(C(=O)NC2CCCc3ccccc32)CC1 (stereo unspecified)	-13.0	-6.8
CC1CCC2(CC1)N=C(c1ccccc1)C(=O)N2CC(=O)Nc1ccc(F)cc1 (stereo unspecified)	57.7*	-4.5
Cc1nn2c([N+](=O)[O-])c(C)[nH][n+]2c1C(=O)Nc1c(C)n(C)n(-c2ccccc2)c1=O	2.0	0.2
COc1ccc(NC(=O)c2cc(Cl)ccc2OC)cc1OC	16.5	2.4
CC(C)CC(=O)N1CCN(CC2CC=CCC2)CC1 (stereo unspecified)	3.6	90.7*
SMILES	mHTT CaM bind	Pf apPOL block
COc1ccccc1CNC(=O)c1cccc(N2C(=O)NC3CC2(C)Oc2c(OC)cccc23)c1 (stereo unspecified)	5.0	-4.3
COc1cc(-c2ccc(/C=C(\C#N)c3nc4ccc(C)cc4[nH]3)o2)c(OC)cc1Cl	35.0	-20.5
Cc1cc(C)n(-c2cc(NCCNC(=O)c3cccs3)ncn2)n1	-7.1	-2.0
O=C(C1CCN(CC2CC=CCC2)CC1)N1CCCC1 (stereo unspecified)	2.0	-2.6
Cc1ccc2c(c1)C=C/C(=C\c1cccc[n+]1C)N2C	15.0	-3.8
Cc1c(Cl)cccc1NC(=O)Cn1ccc2c(=O)[nH]ccc21	15.2	14.1
COc1cc(CN2CCSCC2)cc(I)c1O	5.7	-2.3
O[C@H]1C[C@H](c2ccc(Cl)cc2)N(CC2CCCCC2)C[C@@H]1n1cc(C2CC2)nn1	80.1*	-9.0
CSc1ccc(/C=C2/N=C(c3c(-c4ccccc4)noc3C)OC2=O)cc1	-1.0	-0.5
O=C(c1ccc(F)cc1)N1CCc2nc(N3CCCC3)nc(N3CCCC3)c2C1	55.9*	16.6
O=C(CN1CCN(CCOCCO)CC1)Nc1ccc(OC(F)(F)F)cc1	-2.0	-7.1
O=C(O)c1cnn2cccnc12	9.0	-1.3
O=C(Nc1ccccc1F)c1ccc2nc(-c3ccco3)c(-c3ccco3)nc2c1	-0.6	2.8
COCCn1cc2c3c(cccc31)CN(C(=O)NCc1ccccc1)CC2	6.0	-1.4
O=C(CN1C(=O)C(c2ccccc2)=NC12CCCCC2)Nc1ccc(F)cc1	36.7	-6.2
CCNC(=O)N1CCOC(CN2CCN(c3ccc(C)cc3)CC2)C1 (stereo unspecified)	3.8	2.9
O=C(O)CC(C(=O)O)c1c[nH]c2ccccc12 (stereo unspecified)	2.5	-11.3
O=C(Nc1cccnc1)c1ccc2nc(N3C(=O)CCC3=O)sc2c1	5.2	-0.4
CC(C)C(=O)N(C)CC(=O)N1N=C(c2cccn2C)CC1c1ccc(Cl)cc1 (stereo unspecified)	78.3*	-6.8
O=c1[nH]c2ccccc2nc1C=C(O)c1ccco1	-3.6	-7.7
O=C(Nc1ccc2c(c1)OCO2)c1cnn2c1NC(c1cccs1)CC2C(F)(F)F (stereo unspecified)	7.0	75.9*
